# PubChem BioAssay (Tox21)
# Inconclusive results are not listed. Values without a mark were called inactive. Activity calls are given as the source filed them. Calls follow the shape of the dose curve; as a rule, active = well fitted activation curve with a large enough effect in the signal ratio in the repeat runs (not every such curve was filed as active); inconclusive = weak or mixed curves, or effect the other way; inactive = no such curve, though single readings can be large or run the other way; the % refers to the signal ratio.
# Target: Glucocorticoid receptor (Homo sapiens) (UniProt P04150)
# Test: qHTS assay to identify small molecule agonists of the glucocorticoid receptor (GR) signaling pathway (AID 720691)
# Conditions: GR-bla HeLa, beta-lactamase reporter ratio, 18 h; series mostly up to 62.4 µM; activation: at the top concentration
# Description: U.S. Tox21 Program National Center for Advancing Translational Sciences [NCATS] NIH Chemical Genomics Center [NCGC] U.S. Environmental Protection Agency [EPA] National Institutes of Environmental Health Sciences [NIEHS] National Toxicology Program [NTP] U.S. Food and Drug Administration [FDA] Tox21 Assay Overview: The Glucocorticoid receptor (GR) is one of the members of the nuclear receptor family of ligand-dependent transcription factors. GR plays a critical role in carbohydrate, protein and lipid metabolisms and programmed cell death. CellSensor GR-bla HeLa cell line (Invitrogen) contains a beta-lactamase reporter gene under the control of the glucocorticoid response element stably integrated into HeLa cells, a cervical cancer cell line that expresses glucocorticoid receptor. The activation of the reporter gene under culture conditions can be detected by fluorescence intensity. This cell line has been used to screen the Tox21 10K compound library and to identify the compounds that activate the GR signaling.
# Tox21 Assay Protocol Summary: The GR-bla HeLa cells were dispensed at 1500 cells/6 ul/well in 1536-well black wall/clear bottom plates using a Multidrop Combi (ThermoFisher Scientific, Waltham, MA) dispenser. After the assay plates were incubated at a 37 C/5% CO2 incubator for 4 hours, 23 nL of compounds dissolved in DMSO, positive controls or DMSO only was transferred to the assay plate by a pintool station (Kalypsys, San Diego, CA). The plates were incubated at 37 C for 18 hours. After 1 uL of LiveBLAzerTM B/G FRET substrate was added using a Flying Reagent Dispenser (Aurora Discovery, San Diego, CA), the plates were incubated at room temperature for 2 hours, and fluorescence intensity was measured by an Envision plate reader (PerkinElmer, Shelton, CT).
# % is scaled to controls: 0 for no effect and ±100 for the full control effect; potency is read from the fitted curve at half-maximal effect.
# Glucocorticoid receptor (Homo sapiens), sequence (P04150 whole entry, looked up): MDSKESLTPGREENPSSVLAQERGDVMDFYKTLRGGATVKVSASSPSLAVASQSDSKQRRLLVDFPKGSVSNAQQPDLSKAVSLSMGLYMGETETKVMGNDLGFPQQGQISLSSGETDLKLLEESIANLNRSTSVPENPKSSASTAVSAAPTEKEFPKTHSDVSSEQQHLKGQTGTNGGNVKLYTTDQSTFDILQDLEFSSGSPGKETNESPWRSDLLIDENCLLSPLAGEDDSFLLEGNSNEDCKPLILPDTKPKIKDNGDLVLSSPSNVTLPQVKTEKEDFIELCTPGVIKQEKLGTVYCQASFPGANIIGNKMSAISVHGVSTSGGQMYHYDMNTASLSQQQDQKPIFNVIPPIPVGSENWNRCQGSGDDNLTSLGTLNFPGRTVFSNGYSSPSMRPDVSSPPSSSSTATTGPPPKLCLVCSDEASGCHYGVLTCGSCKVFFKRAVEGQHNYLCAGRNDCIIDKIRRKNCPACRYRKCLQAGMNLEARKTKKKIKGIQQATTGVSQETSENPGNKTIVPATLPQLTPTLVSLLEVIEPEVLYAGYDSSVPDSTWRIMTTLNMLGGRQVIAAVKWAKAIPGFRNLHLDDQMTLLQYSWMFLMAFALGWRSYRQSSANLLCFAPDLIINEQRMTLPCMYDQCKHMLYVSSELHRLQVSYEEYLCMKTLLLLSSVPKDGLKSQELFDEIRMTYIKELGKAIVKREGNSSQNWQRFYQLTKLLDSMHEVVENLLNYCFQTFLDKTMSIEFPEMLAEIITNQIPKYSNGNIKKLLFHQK
SMILES,activation,Potency
CC(C)CC(O)Cc1ccccc1 (stereo not given),1.94%,–
CCN(CC)CC,0.57% [at 79.2 µM],–
O=C1Nc2ccccc2C1=O,-3.28%,–
CC(=O)Nc1ccc(S(=O)(=O)Nc2cc(C)on2)cc1,2.25%,–
CCc1ccc(CC)cc1,-0.674% [at 79.2 µM],–
C=CCn1cc[n+](C)c1,-0.637% [at 79.2 µM],–
Cc1cc(C)c(N)c(Cl)c1,-1.92%,–
Cc1nnc(C(=O)NC(C)(C)c2nc(C(=O)NCc3ccc(F)cc3)c(O)c(=O)n2C)o1,-1.44%,–
O=P(O)(O)C(O)(Cc1cccnc1)P(=O)(O)O,0.355%,–
O=C(CCBr)N1CCN(C(=O)CCBr)CC1,3.27%,–
CCC(C)(C)C,-0.681% [at 79.2 µM],–
Cc1ccc2cccnc2c1,-0.361%,–
COC(=O)c1ccc(C(=O)O)cc1,-0.811%,–
O=Cc1ccccc1S(=O)(=O)O,-0.762%,–
C[n+]1ccccc1/C=N/O,-1.57% [at 29.2 µM],–
C=CCN(CC=C)CC=C,-4.06%,–
O=C(O)COc1ccc2ccccc2c1,-4.43%,–
CC(=O)SCC(CC(=O)c1ccc(C)cc1)C(=O)O (stereo not given),-0.0903%,–
C=CCCCCCCCCOC(C)=O,0.121%,–
CC(=O)Nc1ccc(OCCOCCOc2ccc(NC(C)=O)cc2)cc1,0.373%,–

SMILES,activation,Potency
CC(O)C(CO)C(C)O (stereo not given),0.105% [at 79.2 µM],–
CC(C)(Sc1cc(C(C)(C)C)c(O)c(C(C)(C)C)c1)Sc1cc(C(C)(C)C)c(O)c(C(C)(C)C)c1,-2.07% [at 29.2 µM],–
CC(=O)OC/C=C(/C)CCC=C(C)C,6.59%,–
CC/C=C\CCCCCCCCCCOC(C)=O,0.0147%,–
CCCCCCCCCCCCCCCCN(C)C,-0.164% [at 6.9 µM],–
C=CCON/C(CCC)=C1\C(=O)CC(C)(C)C(C(=O)OC)=C1O,-2.27%,–
CCCCCCCCCCCCCCBr,0.684% [at 79.2 µM],–
c1cc2ccc3ccc4ccc5cccc6c(c1)c2c3c4c56,–,1950 nM (active)
C=COCCCCO,7.56%,–
CCOC(=O)CC(C(C)=O)C(C)=O,0.239%,–
C=CCCCCCCCCCCCCCC,1.61% [at 29.2 µM],–
CCO[Si](CC(C)C)(OCC)OCC,3.23%,–
CCCCNCC,-1.04%,–
Cc1ccc(Br)cc1,-2.66%,–
COC(=O)c1ccccc1Cl,-3.25%,–
CC(C)(O)c1ccc(C(C)(C)O)cc1,0.0632%,–
CN1CCN(C(=O)C2CCCCC2)CC1,0.0327%,–
CC(C)c1cc(C(C)C)cc(C(C)C)c1,-0.565%,–
O=C(OOC(=O)c1ccccc1)c1ccccc1,-1.05%,–
c1coc(Cn2cccc2)c1,-0.0052%,–
